From PMC5540273 (PLoS ONE, 2017)

Assays:
Conditions in all cases: concentration: 1 μM,replicates: in singlicate; n = 1
RIOK1 = system: RIOK1
RIOK2 = system: RIOK2
RIOK3 = system: RIOK3
RIPK1 = system: RIPK1
RIPK2 = system: RIPK2
RIPK4 = system: RIPK4
RIPK5 = system: RIPK5
ROCK1 = system: ROCK1
ROCK2 = system: ROCK2
ROS1 = system: ROS1
[1] = system: RPS6KA4(Kin.Dom.1-N-terminal)
[2] = system: RPS6KA4(Kin.Dom.2-C-terminal)
[3] = system: RPS6KA5(Kin.Dom.1-N-terminal)
[4] = system: RPS6KA5(Kin.Dom.2-C-terminal)
[5] = system: T1, RSK1(Kin.Dom.1-N-terminal)
T1 construct: gene RPS6KA1

[6] = system: T2, RSK1(Kin.Dom.2-C-terminal)
T2 construct: gene RPS6KA1

[7] = system: T3, RSK2(Kin.Dom.1-N-terminal)
T3 construct: gene RPS6KA3

[8] = system: T4, RSK2(Kin.Dom.2-C-terminal)
T4 construct: gene RPS6KA3

[9] = system: T5, RSK3(Kin.Dom.1-N-terminal)
T5 construct: gene RPS6KA2

[10] = system: T6, RSK3(Kin.Dom.2-C-terminal)
T6 construct: gene RPS6KA2
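Note: KINOMEscan kinase panel screen.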

Row | SMILES | %Inh (RIOK1) [%] | %Inh (RIOK2) [%] | %Inh (RIOK3) [%] | %Inh (RIPK1) [%] | %Inh (RIPK2) [%] | %Inh (RIPK4) [%] | %Inh (RIPK5) [%] | %Inh (ROCK1) [%] | %Inh (ROCK2) [%] | %Inh (ROS1) [%] | %Inh [1] [%] | %Inh [2] [%] | %Inh [3] [%] | %Inh [4] [%] | %Inh [5] [%] | %Inh [6] [%] | %Inh [7] [%] | %Inh [8] [%] | %Inh [9] [%] | %Inh [10] [%]
1 | CS(=O)c1ccc(-c2coc3ccc(-c4n[nH]c(=O)o4)cc23)cc1 (centres unmarked) | 15 | 37 | 0 | 0 | 0 | 0 | 0 | 32 | 0 | 0 | 26 | 85 | 13 | 14 | 0 | 36 | 13 | 0 | 9 | 28
2 | CC(=O)c1c(-c2ccncc2)[nH]c(-c2ccncc2)c1C [GW493036] | 17 | 14 | 0 | 0 | 14 | 0 | 0 | 46 | 27 | 0 | 34 | 0 | 0 | 61 | 26 | 0 | 0 | 0 | 0 | 7
3 | CCCC(=O)Nc1n[nH]c2ncccc12 [SB-601436] | 0 | 0 | 0 | 0 | 0 | 0 | 0 | 0 | 0 | 8 | 3 | 3 | 0 | 0 | 0 | 0 | 19 | 0 | 0 | 0
4 | Cc1ccc(Nc2ccnc(Nc3ccc4c(c3)CS(=O)(=O)C4)n2)cc1O.Cl [GW579362] | 99.8 | 66 | 95.7 | 25 | 93.6 | 98.6 | 89 | 48 | 50 | 81 | 15 | 0 | 0 | 18 | 20 | 7 | 0 | 55 | 47 | 11
5 | Cc1ccn2nc(-c3ccc(F)cc3)c(-c3ccncc3)c2c1.Cl [GW457859] | 23 | 0 | 23 | 1 | 41 | 6 | 0 | 12 | 20 | 0 | 0 | 0 | 44 | 27 | 0 | 44 | 0 | 0 | 0 | 24
6 | CC(C(=O)NC1CCN(c2ccnc(Nc3ccc(F)cc3)n2)C1)c1ccc(Cl)cc1 (centres unmarked) [GSK1379713] | 35 | 0 | 0 | 6 | 0 | 0 | 0 | 27 | 10 | 53 | 6 | 5 | 0 | 0 | 0 | 0 | 0 | 17 | 0 | 0
7 | CCN1CCN(CCCC(=O)Nc2n[nH]c3nc(-c4ccc(O)cc4)c(Br)cc23)CC1 [SB-731579] | 39 | 0 | 9 | 0 | 0 | 27 | 0 | 10 | 0 | 8 | 5 | 98.5 | 4 | 0 | 0 | 0 | 13 | 0 | 0 | 30
8 | C[C@@H](Oc1cc(-n2cnc3cc(-c4ccncc4)ccc32)sc1C(N)=O)c1ccccc1Cl [GSK479719] | 94.1 | 9 | 100 | 0 | 17 | 8 | 37 | 3 | 49 | 8 | 46 | 0 | 9 | 0 | 11 | 7 | 42 | 4 | 30 | 21
9 | C[C@@H]1CNc2c(sc3ccc4nc(-c5ccncc5)ccc4c23)C(=O)N1 | 0 | 0 | 5 | 0 | 0 | 0 | 0 | 14 | 1 | 14 | 33 | 98.7 | 0 | 0 | 0 | 0 | 4 | 0 | 10 | 33
10 | C[C@@H](Oc1cc(-n2cnc3cc(-c4cnn(C)c4)ccc32)sc1C(N)=O)c1ccccc1Cl [GSK580432] | 100 | 25 | 82 | 39 | 10 | 0 | 15 | 14 | 11 | 27 | 82 | 0 | 5 | 6 | 45 | 0 | 60 | 2 | 77 | 0
